Experimental data: PubChem BioAssay (NCATS)
Records with an inconclusive call do not appear. Where a call stands in place of a potency, no number is given. The source made the active and inactive calls. The call rests on the fitted dose curve; in most records, active means well fitted curve in the direction sought with a large enough effect; inconclusive means small, poorly fitted or top-dose-only effect, or another doubt; inactive means no such curve, though single readings can be large; an effect the other way counts as inactive or inconclusive.

What was measured:
[1] = biological target: Aldehyde dehydrogenase, mitochondrial (Homo sapiens) (UniProt P05091); experiment: qHTS for Inhibitors of the Aldehyde Dehydrogenase Family (ALDH2) Primary screen (AID 2061308); conditions: ALDH2 enzyme inhibition qHTS, 1536-well; series mostly up to 56 µM; further: nearly all actives have a fitted effect of over 55% in size
[2] = biological target: Retinaldehyde dehydrogenase 3 (Homo sapiens) (UniProt P47895); experiment: qHTS for Inhibitors of the Aldehyde Dehydrogenase Family (ALDH1A3) Primary screen (AID 2061315); conditions: ALDH inhibition qHTS; series mostly up to 56 µM

Row | SMILES | Potency [1] | Potency [2]
1 | Cn1c2cc(Br)sc2c2cnn(Cc3ccccc3F)c(=O)c21 | inactive | inactive
2 | CC1CC(=O)NN=C1c1ccc(NCC(C)(C)NCC(O)COc2cc(Cl)ccc2C#N)cc1 (stereo not given) | inactive | inactive
3 | Cc1ccc(C2=NN(CC(=O)N(C)C(C)c3ccco3)C(=O)C2)cc1 (stereo not given) | inactive | inactive
4 | CC1=C(C(=O)Nc2ccon2)C2(CCCC2)N=C(Nc2nc3ccccc3o2)N1 | inactive | inactive
5 | O=[S+]([O-])(c1ccc2nsnc2c1)N1CCN([S+](=O)([O-])c2c(F)cccc2F)CC1 | inactive | inactive
6 | CCN(CC)CCCCn1c(-c2ccccc2)nc2c(N(CCOC)CCOC)nc(C)nc21 | inactive | inactive
7 | S=C(NCCCc1cnc[nH]1)NCCCN(Cc1ccc(Cl)c(Cl)c1)c1ccc(Br)cn1 | inactive | inactive
8 | Brc1ccc(-c2csc(N3CCOCC3)n2)cc1 | inactive | inactive
9 | COc1ccc2ncnc(NCC3CCCO3)c2c1-c1ccc2c(c1)OCO2 (stereo not given) | inactive | inactive
10 | CCC(CC)C(=O)NCCc1nc2ccccc2n1CCOc1ccc(C)cc1 | inactive | inactive
11 | O=C1NC(=O)/C(=C/c2ccco2)N1 | inactive | inactive
12 | Cc1cnc(-c2ccccc2C(C)C)nc1NCc1ccc(C2CCCNC2)cc1 (stereo not given) | inactive | inactive
13 | CC(C)(C)OC(=O)N1CCC(C(=O)Nc2ccc([S+](=O)([O-])Nc3nccs3)cc2)CC1 | inactive | inactive
14 | COc1cccc(C2c3c(ncn(Cc4cccs4)c3=N)Oc3ccc4ccccc4c32)c1 (stereo not given) | inactive | inactive
15 | COc1ccc(C2c3c(n(CCCc4ccccc4)cnc3=N)Oc3ccc4ccccc4c32)cc1OC (stereo not given) | inactive | inactive
16 | O=S(=O)(c1ccc2c(c1)OCCO2)N1CCN(S(=O)(=O)c2c(Cl)cc(C(F)(F)F)cc2Cl)CC1 | inactive | inactive
17 | COc1ccc(S(=O)(=O)Nc2cnccc2C(=O)Nc2nc(-c3ccccc3)cs2)cc1 | inactive | inactive
18 | NCCCC[C@H](N)C(=O)Nc1ccc(Cl)cc1C(=O)c1ccc[nH]1 | inactive | inactive
19 | Cc1cc(C=CC#N)cc(C)c1Nc1nc(Nc2ccc3c(c2)OCO3)c2[nH]cnc2n1 | inactive | inactive
20 | N#CN1CCC(NC(=O)c2cccc(C(F)(F)F)c2)CC1 | inactive | inactive

Row | SMILES | Potency [1] | Potency [2]
21 | CC(C)(C)NC(=O)N1CCC(C(=O)Nc2ccc([S+](=O)([O-])Nc3nccs3)cc2)CC1 | inactive | inactive
22 | O=S(=O)(c1ccc(O)c2ncccc12)N1CCCCC1 | inactive | inactive
23 | Cc1ccc(NS(=O)(=O)c2ccc3c(ccn3C)c2)cc1C | inactive | inactive
24 | O=S(=O)(c1ccc2c(c1)OCCO2)N1CCN(S(=O)(=O)c2ccc(Br)cc2F)CC1 | inactive | inactive
25 | O=C(O)c1sc2c(c1-c1nc3ccccc3s1)CCNC2 | inactive | inactive
26 | O=C(Nc1ccc(F)c(C(F)(F)F)c1)Nc1nnc(-c2cccnc2)s1 | inactive | inactive
27 | Cn1nnnc1Sc1ncnc2scc(-c3ccc(F)cc3)c12 | inactive | inactive
28 | N#Cc1cccc(NS(=O)(=O)c2ccc3c(c2)CCC(=O)N3)c1 | inactive | inactive
29 | Cc1nc(CNc2ncnc3ccc(-c4oc(-c5ccccc5)nc4C)cc23)cs1 | inactive | inactive
30 | COc1cc(NC(=O)C(OC(=O)CNC(=O)c2ccccc2)c2ccccc2)cc(C(F)(F)F)c1 (stereo not given) | inactive | inactive
31 | O=S(=O)(Nc1cnc2ccccc2c1)c1ccc(NCc2ccc(Br)cc2O)cc1 | inactive | inactive
32 | O=S(=O)(Nc1ccc(S(=O)(=O)Nc2nccs2)cc1)c1ccc2ccccc2c1 | inactive | inactive
33 | COC(=O)C1=CO[C@@H](O[C@@H]2O[C@H](CO)[C@@H](O)[C@H](O)[C@H]2O)[C@H]2[C@@H]1[C@H](O)[C@H](O)[C@]2(C)O | inactive | inactive
34 | N#Cc1ccc(C[C@@H](NS(=O)(=O)c2ccc(C(=O)O)cc2)C(=O)O)cc1 | inactive | inactive
35 | CC(=O)Nc1sc2c(c1-c1cncnc1)CCNC2 | inactive | inactive
36 | COC(=O)c1ccccc1S(=O)(=O)Nc1cc(=O)c2ccccc2[nH]1 | inactive | inactive
37 | NC(=O)C1CCN(c2nc(-c3cccs3)cs2)CC1 | inactive | inactive
38 | O=C1N/C(=C\c2ccco2)C(=O)N1Cc1ccc(F)cc1 | inactive | inactive
39 | Cc1ccc(OC2=NS(=O)(=O)c3ccccc32)cc1 | inactive | inactive
40 | O=S(=O)(Nc1ccccc1)c1ccc(NCc2cccc(Cl)c2O)cc1 | inactive | inactive
